# Source: the supplement of paper PMC12636033
# ± gives the standard deviation of the averaged measurements. In all, about 33,000 sequences were measured (“E-score (rank enrichment, -0.5 to 0.5)”: median about -0.0075, highest 2% from about 0.23 on). The list comes from a sample in which the highest values are over-represented; it also holds similar and randomly drawn sequences.
# Test system: WT Max(13-93) synthetic (M65Nle)
# Assay: PBM 8-mer E-score (E-score (rank enrichment, -0.5 to 0.5)); higher = stronger preferential binding
# Description: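 Protein binding microarray (universal PBM chip covering all 10-mers in fixed probe flanks) with chemically synthesized human Max(13-93) bHLH-LZ analogs (not full-length Max) bearing noncanonical residues (hArg, Tha, Aib, Nle at 65) and aromatic Cys staples. Read-out per 8-mer (and its reverse complement): E-score (rank-based enrichment, -0.5 to 0.5) and Z-score of median probe intensity.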
row,Sequence,PBM 8-mer E-score
1,TAATGACA,0.256 ± 0.013
2,AGTCGTTC,-0.143 ± 0.11
3,CCACGCGG,0.433 ± 0.024
4,AGAAAGTA,0.204 ± 0.0097
5,ATGCCGCC,-0.15 ± 0.1
6,AAACGCGT,0.0714 ± 0.1
7,CGTAAGCC,0.0338 ± 0.0056
8,AGACGTAG,0.0572 ± 0.041
9,TAGTCAAA,0.14 ± 0.09
10,AACACCGC,-0.0751 ± 0.024
11,ACACATGT,0.359 ± 0.025
12,TGCTTGAA,0.0947 ± 0.15
13,CATGTTGG,0.156 ± 0.063
14,CACCGCGA,-0.226 ± 0.025
15,AACAATGC,0.161 ± 0.14
16,AAGCTCTG,-0.144 ± 0.028
17,AGCAGCTA,-0.199 ± 0.04
18,AGATTACC,-0.00321 ± 0.065
19,AACGCTCG,-0.131 ± 0.017
20,CCACGAGC,-0.0509 ± 0.015
21,ATGTAACA,0.239 ± 0.027
22,AAGACACC,-0.137 ± 0.085
23,ATCACGAA,0.0216 ± 0.013
24,CATACAAC,0.162 ± 0.012
25,AAACAAGT,0.0146 ± 0.12

row,Sequence,PBM 8-mer E-score
1,GAGAAATA,0.0631 ± 0.15
2,ATTAAGTG,0.106 ± 0.19
3,CTTTCTAC,0.317 ± 0.053
4,AGCCACAT,0.0887 ± 0.052
5,CCACATGA,0.24 ± 0.057
6,GGCAGACC,-0.189 ± 0.022
7,GGTTATTA,0.126 ± 0.0068
8,TCGGTTCA,-0.0182 ± 0.1
9,GATTAAGA,0.182 ± 0.054
10,CAGAATAG,0.0142 ± 0.048
11,ACCATATA,0.248 ± 0.043
12,CCTTTAGC,-0.065 ± 0.16
13,ACATGTGG,0.36 ± 0.049
14,ATCATGAA,0.0859 ± 0.037
15,GGCGTGCA,0.0504 ± 0.037
16,AGTATCTA,0.253 ± 0.022
17,CTTGTAGA,-0.146 ± 0.15
18,CTACATAA,0.0655 ± 0.2
19,AAAGTTAG,0.127 ± 0.044
20,CTGCTTTA,0.169 ± 0.061
21,GAACCTAA,-0.143 ± 0.099
22,CATATAAA,0.295 ± 0.098
23,CCATGTAG,0.14 ± 0.045
24,CACGAGGC,0.252 ± 0.079
25,ATTAACAG,0.0545 ± 0.024

row,Sequence,PBM 8-mer E-score
1,AGGTGGGA,0.0263 ± 0.046
2,CAAAATGA,0.287 ± 0.014
3,GATCCAGC,-0.241 ± 0.017
4,AATGATAG,0.166 ± 0.08
5,GTGAATCA,-0.115 ± 0.022
6,AAAACCTA,0.259 ± 0.038
7,GATTAAAC,0.0366 ± 0.087
8,ATGGACAA,0.0228 ± 0.022
9,ATATATGA,0.0913 ± 0.21
10,GCAACCAA,0.00549 ± 0.078
11,CTATATGA,0.0892 ± 0.063
12,ATCATCAA,-0.0899 ± 0.0026
13,ATGATGTA,0.197 ± 0.047
14,AATGACAG,0.103 ± 0.13
15,AGGTGTAT,0.136 ± 0.019
16,GGTGTGCA,-0.0425 ± 0.051
17,CTAGCGCC,-0.283 ± 0.024
18,GAGCTTGA,-0.165 ± 0.014
19,CACGAGTA,0.237 ± 0.0057
20,AAAGCAAT,0.0889 ± 0.03
21,AAGAACAC,0.156 ± 0.11
22,AAGCATGT,0.277 ± 0.024
23,CGCACAGA,-0.00527 ± 0.17
24,ATCATAAT,0.269 ± 0.033
25,ATTACTAC,0.264 ± 0.03

row,Sequence,PBM 8-mer E-score
1,CAGTCTGC,-0.0522 ± 0.01
2,TCGTGACA,0.0356 ± 0.012
3,CCCCTTAG,-0.25 ± 0.047
4,TCGCTACA,-0.0172 ± 0.075
5,GAACGTGA,-0.00116 ± 0.019
6,ATTATATA,0.125 ± 0.052
7,ACCACGGA,-0.207 ± 0.0078
8,GCCGAAGC,-0.212 ± 0.034
9,CCCTCCCC,0.171 ± 0.15
10,CAAAATAC,0.189 ± 0.047
11,CAGTATCG,-0.0719 ± 0.0012
12,AACCGTTC,-0.064 ± 0.11
13,GGCTACCC,-0.19 ± 0.032
14,AATGCAAA,0.143 ± 0.091
15,CCATGTCC,-0.0654 ± 0.065
16,GACTACAC,0.0803 ± 0.16
17,AATATTAT,0.285 ± 0.026
18,CTGTTTAC,0.0925 ± 0.099
19,GCCCCGTA,-0.0782 ± 0.17
20,CATCTCTA,-0.0266 ± 0.00032
21,AATGACAC,0.239 ± 0.013
22,ATGATTTA,0.178 ± 0.027
23,AACATGTA,0.23 ± 0.087
24,CCGCTTCG,-0.0665 ± 0.16
25,GCCCGCCC,0.0723 ± 0.054

row,Sequence,PBM 8-mer E-score
1,AGCCCCCC,-0.14 ± 0.14
2,ACCATGCG,0.243 ± 0.0064
3,GTGACACA,0.0907 ± 0.1
4,AAACATAC,0.233 ± 0.027
5,AACGCATC,0.0593 ± 0.014
6,GGCTATAA,-0.0145 ± 0.049
7,AACGAGAA,0.242 ± 0.073
8,AATCGATC,-0.232 ± 0.024
9,GAGGAAAA,0.113 ± 0.23
10,GTACGCAA,-0.00199 ± 0.077
11,AAGCACGT,0.367 ± 0.028
12,AAGCACAA,0.0693 ± 0.08
13,GACCATGC,0.27 ± 0.043
14,AGTCAGTA,0.0494 ± 0.052
15,CACCCGAG,-0.19 ± 0.056
16,AGAATAAT,0.177 ± 0.0073
17,ACATTATA,0.158 ± 0.0021
18,ATCACTGA,-0.0485 ± 0.06
19,AAGACAAT,0.228 ± 0.075
20,AATGTGCC,-0.0182 ± 0.064
21,CACACATA,0.0464 ± 0.029
22,CAATAACG,0.0031 ± 0.057
23,AATGCGAA,0.03 ± 0.03
24,ACAGCGTA,-0.0609 ± 0.029
25,ATATAAAT,0.26 ± 0.013

row,Sequence,PBM 8-mer E-score
1,CACTTAGG,-0.0583 ± 0.16
2,AAAGAATA,0.241 ± 0.039
3,TCGGGAGA,-0.0551 ± 0.06
4,ACCGGAAA,-0.104 ± 0.11
5,TAAACAGA,0.128 ± 0.15
6,AGTTATCA,0.07501 ± 0.00026
7,GCAATGTA,0.0841 ± 0.011
8,ATTAAGTC,0.2923 ± 0.0026
9,AAACACGA,0.19 ± 0.11
10,GTAACACA,0.238 ± 0.024
11,ACCATTCG,-0.0773 ± 0.11
12,GCACGCGC,0.171 ± 0.025
13,CTATCTGC,-0.0743 ± 0.063
14,ATAAATAC,0.295 ± 0.022
15,ATATATAT,0.0942 ± 0.12
16,ACAACACA,0.23 ± 0.091
17,AAATCTCG,0.017 ± 0.054
18,TGACGCCA,-0.0607 ± 0.033
19,AGCATGGG,0.128 ± 0.096
20,ACTTAAAC,0.0371 ± 0.073
21,CTAAGGAG,-0.143 ± 0.011
22,CAGCCGGG,-0.216 ± 0.054
23,CGTTCATC,0.0464 ± 0.14
24,CGACATGC,0.18 ± 0.013
25,AGGTGTGG,0.0754 ± 0.09

row,Sequence,PBM 8-mer E-score
1,ATCACCCC,0.117 ± 0.11
2,TATGCATA,0.181 ± 0.037
3,TCTCGGAA,-0.232 ± 0.095
4,GTGAGGGA,-0.116 ± 0.061
5,GATAAAAA,0.242 ± 0.021
6,ACTAATAA,0.182 ± 0.058
7,GAAGAATA,0.104 ± 0.034
8,CATAAATA,0.313 ± 0.0091
9,TAAGCTTA,0.152 ± 0.0028
10,ACCTCTAT,-0.0733 ± 0.13
11,ATGAATGC,0.114 ± 0.14
12,CTGTGTTA,0.0459 ± 0.023
13,TATTACAA,0.181 ± 0.024
14,CCGCGTGC,0.268 ± 0.051
15,CCCGCGCC,-0.134 ± 0.14
16,CGTGGAAA,0.267 ± 0.071
17,GACTTCTA,-0.0184 ± 0.13
18,CAACATAA,0.167 ± 0.0094
19,ATGTGTGA,0.18 ± 0.12
20,GCCGAAAA,0.0297 ± 0.015
21,GATATAAA,0.0778 ± 0.026
22,TATTAATA,0.19 ± 0.021
